In PubChem BioAssay (Tox21):
Inconclusive results are not listed. Values without a mark were called inactive. The source made the active and inactive calls. The call rests on the fitted dose curve; in most records, active means well fitted curve in the direction sought with a large enough effect in the repeat runs; inconclusive means weak or mixed curves; inactive means no such curve, though single readings can be large; an effect the other way counts as inactive or inconclusive.

Tested on: not listed separately
Assay: qHTS assay to identify aromatase inhibitors - cell viability counter screen (AID 743084);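 further: cells stimulated with testosterone during compound exposure; nearly all actives have a fitted effect of over 55% in size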
Conditions: MCF-7 aro ERE viability, CellTiter-Fluor, 24 h; series mostly up to 70.3 µM; activity change, negative = cytotoxicity: at the top concentration
On the % scale 0 is the no-effect control and ±100 the full control effect; potency means the concentration at half of the fitted maximal effect.

Going from C=C[C@H]1CN2CC[C@H]1C[C@H]2[C@H](OC(=O)OCC)c1ccnc2ccc(OC)cc12 to C[C@@H]1[C@@H]2Cc3ccc(O)cc3[C@@]1(C)CCN2CC1CC1, the “activity change, negative = cytotoxicity” value rises from -16% to 0.759%.

First: CC(C)[C@H]1C(=O)N2CCC[C@H]2[C@]2(O)O[C@](NC(=O)[C@@H]3C[C@@H]4c5cccc6[nH]cc(c56)C[C@H]4N(C)C3)(C(C)C)C(=O)N12
Second: CC(C)C[C@H]1C(=O)N2CCC[C@H]2[C@]2(O)O[C@](NC(=O)[C@@H]3C[C@@H]4c5cccc6[nH]cc(c56)C[C@H]4N(C)C3)(C(C)C)C(=O)N12
The “activity change, negative = cytotoxicity” value of the first is lower: -23.2% for the first, -4.78% for the second.

Going from C[C@]12CC[C@H]3[C@@H](CCC4=C(Cl)C(=O)CC[C@@]43C)[C@@H]1CC[C@@H]2O to CC(=O)[C@@]1(O)CC[C@H]2[C@@H]3CCC4=CC(=O)CC[C@]4(C)C3(F)[C@@H](O)C[C@@]21C (stereo not given in full), the “activity change, negative = cytotoxicity” value rises from -3.94% to -2.83%.

First: C=CCC1([C@@H](C)CCC)C(=O)NC(=O)NC1=O
Second: CN1c2ccccc2C(NCCCCCCC(=O)O)c2ccc(Cl)cc2S1(=O)=O (stereo not given)
The “activity change, negative = cytotoxicity” value of the first is higher: -0.703% for the first, -26.9% for the second.

First: c1ccc2c(c1)Sc1ccccc1N2C[C@@H]1CN2CCC1CC2
Second: CN[C@]1(c2ccccc2Cl)CCCCC1=O
The “activity change, negative = cytotoxicity” value of the first is higher: 11.6% for the first, 6.51% for the second.

In the case of CC(N)Cc1ccc2c(c1)OCO2 (stereo not given), the “activity change, negative = cytotoxicity” value is reported as 0.726%.

First: CCc1cc(OC)c(C[C@@H](C)N)cc1OC
Second: C[C@@H]1[C@H]2Cc3ccc(O)cc3[C@]1(C)CCN2C
The “activity change, negative = cytotoxicity” value of the first is higher: -0.345% [at 95 µM] for the first, -11.2% [at 95 µM] for the second.

Going from Clc1ccc(C(Cn2ccnc2)OCc2csc3c(Cl)cccc23)c(Cl)c1 (stereo not given) to C[C@@H](Cc1ccccc1)NCCC(c1ccccc1)c1ccccc1, the “activity change, negative = cytotoxicity” value falls from -0.938% [at 32.5 µM] to -4.68% [at 32.5 µM].

For CC[C@H]1[C@@H]2C[C@H]3[C@@H]4N(C)c5ccccc5[C@]45C[C@@H](C2[C@H]5O)N3[C@@H]1O (stereo not given in full), the “activity change, negative = cytotoxicity” value was 13.5% [at 32.5 µM].

In the case of [H+].[H+].[Hg+2].[O-]B([O-])[O-].[c-]1ccccc1, the Potency is reported as 10.6 µM (active).
For C[C@]12CC[C@@H]3c4ccc(OC(=O)N(CCCl)CCCl)cc4CC[C@H]3[C@@H]1CC[C@@H]2OP(=O)(O)O, the Potency was “inactive”.

Target: Aryl hydrocarbon receptor (Homo sapiens) (UniProt P35869)
Assay: qHTS assay to identify small molecule that activate the aryl hydrocarbon receptor (AhR) signaling pathway (AID 743085); further: nearly all actives have a fitted effect of over 15% in size;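 on activation: HG2L7.5c1 human HepG2 liver cells with stably integrated DRE-driven firefly reporter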
Conditions: HepG2 AhR-luc (HG2L7.5c1), luciferase, 24 h; series mostly up to 70.3 µM; activation: at the top concentration
Outline: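 HepG2 cells stably carrying a 20-DRE firefly luciferase reporter (HG2L7.5c1) treated with compound for 24 hr at 37C. Luciferase read by ONE-Glo luminescence, with CellTiter-Fluor viability read first.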

Aryl hydrocarbon receptor (Homo sapiens), sequence (P35869 whole entry, looked up): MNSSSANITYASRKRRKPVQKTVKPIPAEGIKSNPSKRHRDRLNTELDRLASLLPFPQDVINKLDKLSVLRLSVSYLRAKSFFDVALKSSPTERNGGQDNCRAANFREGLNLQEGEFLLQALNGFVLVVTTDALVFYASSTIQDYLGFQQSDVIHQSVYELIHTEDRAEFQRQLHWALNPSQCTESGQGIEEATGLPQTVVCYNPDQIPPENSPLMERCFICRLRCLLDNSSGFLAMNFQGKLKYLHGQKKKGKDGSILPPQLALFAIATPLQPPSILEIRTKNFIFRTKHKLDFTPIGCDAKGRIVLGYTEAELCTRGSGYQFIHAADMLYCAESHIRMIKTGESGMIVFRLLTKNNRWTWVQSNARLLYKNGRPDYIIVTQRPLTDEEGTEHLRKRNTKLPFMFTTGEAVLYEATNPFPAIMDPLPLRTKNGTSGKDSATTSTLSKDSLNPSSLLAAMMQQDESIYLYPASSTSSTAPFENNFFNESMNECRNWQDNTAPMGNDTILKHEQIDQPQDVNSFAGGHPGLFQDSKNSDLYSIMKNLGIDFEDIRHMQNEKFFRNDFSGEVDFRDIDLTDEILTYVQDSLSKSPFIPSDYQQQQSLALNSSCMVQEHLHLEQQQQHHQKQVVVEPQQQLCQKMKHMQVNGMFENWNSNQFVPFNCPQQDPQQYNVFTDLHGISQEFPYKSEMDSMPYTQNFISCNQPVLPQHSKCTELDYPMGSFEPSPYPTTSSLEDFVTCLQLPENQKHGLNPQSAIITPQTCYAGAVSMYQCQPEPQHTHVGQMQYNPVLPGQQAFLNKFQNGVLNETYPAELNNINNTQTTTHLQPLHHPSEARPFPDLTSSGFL

First: CC(C)=CCN1CC[C@]2(C)c3cc(O)ccc3C[C@H]1[C@H]2C
Second: C[C@@H]1[C@@H]2Cc3ccc(O)cc3[C@@]1(C)CCN2CC1CC1
The “activation” value of the first is higher: 0.983% for the first, -0.914% for the second.

Going from CN[C@@]1(c2ccccc2Cl)CCCCC1=O to CN[C@]1(c2ccccc2Cl)CCCCC1=O, the “activation” value falls from 1.86% to -2.33%.

First: CNC(C)CC1CCCCC1 (stereo not given)
Second: CN1CC[C@@]23CCCC[C@@H]2[C@@H]1Cc1ccc(O)cc13
The “activation” value of the first is lower: -3.01% for the first, 0.931% for the second.

Compared with CCC1(c2ccccc2)C(=O)NC(=O)N(C)C1=O (stereo not given), O=C1CN=C(c2ccccc2)c2cc(Cl)ccc2N1 is lower in “activation” value: -1.52% for the first, -2.56% for the second.

Compared with CCCCNC(C)(C)[P+](=O)O, C/C=C(\CC)C(=O)NC(N)=O is higher in “activation” value: -2.58% for the first, -0.634% for the second.

Compared with C[C@]12CCC(=O)C[C@@H]1CC[C@@H]1[C@@H]2CC[C@@]2(C)[C@H]1CC[C@]2(C)O, C[C@]12CC[C@H]3[C@@H](CCC4=C(Cl)C(=O)CC[C@@]43C)[C@@H]1CC[C@@H]2O is lower in “activation” value: 5.99% for the first, -1.19% for the second.

First: Cc1nnc2n1-c1ccc(Cl)cc1C(c1ccccc1)=NC2
Second: CN1c2ccccc2C(NCCCCCCC(=O)O)c2ccc(Cl)cc2S1(=O)=O (stereo not given)
The “activation” value of the first is lower: -0.402% for the first, 1.31% for the second.

Compared with Oc1ccc2c3c1O[C@H]1[C@@H](O)C=C[C@H]4[C@H](C2)NCC[C@@]341, CC(C)[C@H]1C(=O)N2CCC[C@H]2[C@]2(O)O[C@](NC(=O)[C@@H]3C[C@@H]4c5cccc6[nH]cc(c56)C[C@H]4N(C)C3)(C(C)C)C(=O)N12 is higher in “activation” value: -2.97% for the first, -2.43% for the second.

First: O=P1(N(CCCl)CCCl)NC(OO)CCO1 (stereo not given)
Second: COC(=O)[C@H]1[C@@H](OC(=O)c2ccccc2)C[C@@H]2CC[C@H]1N2C
The “activation” value of the first is higher: 1.07% for the first, -2.47% for the second.

Compared with C=CCC1([C@@H](C)CCC)C(=O)NC(=O)NC1=O, CC(=O)[C@@]1(O)CC[C@H]2[C@@H]3CCC4=CC(=O)CC[C@]4(C)C3(F)[C@@H](O)C[C@@]21C (stereo not given in full) is higher in “activation” value: -2.02% for the first, 4.51% for the second.

First: c1ccc2c(c1)Sc1ccccc1N2C[C@@H]1CN2CCC1CC2
Second: CC(N)Cc1ccc2c(c1)OCO2 (stereo not given)
The “activation” value of the first is lower: -0.174% for the first, 2.62% for the second.

First: CCNC1(c2cccs2)CCCCC1=O (stereo not given)
Second: O=c1ccc2cc(O[C@@H]3O[C@H](CO)[C@@H](O)[C@H](O)[C@H]3O)c(O)cc2o1
The “activation” value of the first is higher: -0.3% [at 32.5 µM] for the first, -1.45% [at 32.5 µM] for the second.

First: Clc1ccc(C(Cn2ccnc2)OCc2csc3c(Cl)cccc23)c(Cl)c1 (stereo not given)
Second: C[C@@H](Cc1ccccc1)NCCC(c1ccccc1)c1ccccc1
The “activation” value of the first is higher: 4.59% [at 32.5 µM] for the first, -0.743% [at 32.5 µM] for the second.

With CC[C@H]1[C@@H]2C[C@H]3[C@@H]4N(C)c5ccccc5[C@]45C[C@@H](C2[C@H]5O)N3[C@@H]1O (stereo not given in full) the “activation” value was 0.8% [at 32.5 µM].

In the case of CCCSc1cc(OC)c(CCN)cc1OC, the Potency is reported as 29 µM (active).
For C[C@]12CC[C@@H]3c4ccc(OC(=O)N(CCCl)CCCl)cc4CC[C@H]3[C@@H]1CC[C@@H]2OP(=O)(O)O, the Potency was “inactive”.

Compared with O=C(O)CCCO, CCc1cc(OC)c(C[C@@H](C)N)cc1OC is lower in “activation” value: -1.21% [at 95 µM] for the first, -1.41% [at 95 µM] for the second.

For C[C@@H]1[C@H]2Cc3ccc(O)cc3[C@]1(C)CCN2C, the “activation” value was -2.15% [at 95 µM].
